Laboratory results taken from PubChem BioAssay AID686979 (National Center for Advancing Translational Sciences (NCATS), 2013).
Values joined by “and” are separate entries in the source; they are usually repeats but may differ in a detail not shown here. Equal values may be shown once. About 50,000 (12%) of roughly 420,000 compounds were called active. Where a call stands in place of a potency, no number is given. Not shown: some 26% with an inconclusive outcome. Calls come from the whole dose curve; as a rule, active = well fitted inhibition curve with a large enough effect; inconclusive = small, poorly fitted or top-dose-only effect; inactive = flat fitted curve, though single readings scatter. For the sample, actives were picked, then their nearest neighbours and some compounds at random.

Assay: qHTS for Inhibitors of human tyrosyl-DNA phosphodiesterase 1 (TDP1): qHTS in cells in presence of CPT; note: nearly all actives have a fitted effect of over 55% in size
Conditions: chicken DT40 Tdp1-/-;hTDP1 cells + 20 nM CPT, ATP luminescence, 48 h; series mostly up to 46.2 µM
How it was run: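 Chicken DT40 Tdp1-/- cells complemented with human TDP1, 400 cells/well, exposed to compounds plus 20 nM camptothecin for at least 48 h at 37 C; viability read as ATP content by CellTiter-Glo luminescence.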
Potency is the fitted concentration of half-maximal effect.

Row | SMILES | Potency
1 | CCSc1nc(O)c(C(c2cccc(OC)c2)c2c(O)nc(SCC)[nH]c2=O)c(=O)[nH]1 | inactive
2 | COc1cc(OC)cc(C(=O)NCCc2csc3nc(-c4ccccc4F)nn23)c1 | inactive
3 | COc1ccc(C2C(C(C)=O)=C(O)C(=O)N2CCc2c[nH]c3ccccc23)cc1 (centres undefined) | inactive
4 | CNC(=S)N/N=C/c1ccc(N2CCOCC2)s1 | 4.61 µM (active)
5 | CCNS(=O)(=O)c1cc(-c2nnc(Nc3cccc(C(F)(F)F)c3)c3ccccc23)ccc1C | 5.8 µM (active)
6 | CCC(C)N1CC(=O)N2Cc3[nH]c4ccccc4c3C[C@H]2C1=O (some centres undefined) | inactive
7 | CC(C)(C)c1ccc(C(=O)NNC(=O)Cc2ccccc2)cc1 | inactive
8 | CN(CC(=O)Nc1c(Cl)cccc1Cl)C(=O)c1ccncc1 | inactive
9 | c1ccc(CCc2ccccn2)cc1 | inactive
10 | COc1ccccc1CN1CC(C(=O)NCCc2cn[nH]c2)CCC1=O (centres undefined) | inactive
11 | Cc1cc(Cl)ccc1NNC(=O)c1snnc1C | inactive
12 | N[C@@H](Cc1ccccc1)C(=O)N1CCOCC1 | inactive
13 | COc1ccc(NC(=O)c2cccc3c2C(=O)N(CC2CCCO2)C3)cc1OC (centres undefined) | 23.1 µM (active)
14 | OC(c1nc2ccc(F)cc2[nH]1)C(O)c1nc2ccc(F)cc2[nH]1 (centres undefined) | inactive
15 | COc1ccc(S(=O)(=O)N2CCCCCC2)cc1NC(=O)Cc1ccc(OC)c(OC)c1 | inactive
16 | Cc1cccc(Cc2c(C)nc3nc(SCc4ccccc4Cl)nn3c2C)c1 | 23.1 µM (active)
17 | COc1cc(=O)n2c(c1C(=O)N(C)Cc1nonc1C)CCN(C(=O)c1ccc(C)cc1C)CC2 | inactive
18 | COc1cc(C2/C(=C(\O)c3ccc4c(c3)CC(C)O4)C(=O)C(=O)N2c2nnc(C)s2)cc(OC)c1OC (centres undefined) | inactive
19 | CCN(CC(=O)NC(C)C)C(=O)c1cc(S(=O)(=O)N2CCCCC2)ccc1N1CCCCC1 | inactive
20 | COc1ccc(Cc2nc3ccc(C(=O)N4CCC(N(C)C)C4)cc3o2)cc1 (centres undefined) | inactive
21 | Cc1ccc(CNC(=O)Cc2cn(C)c3ccccc23)cc1 | inactive
22 | CCc1ccc(NC(=O)Cn2nc(C)c([N+](=O)[O-])c2C)cc1 | inactive
23 | COc1cccc(NC(=O)Cn2c3ccc(F)cc3c3nc4n(c(=O)c32)CCS4)c1 | inactive
24 | Cc1nn(-c2ccccc2)c2sc(C(=O)N(Cc3ccco3)C(C)C(=O)NC(C)(C)C)cc12 (centres undefined) | 13 µM (active)
25 | Cc1ccc(-n2c(SCC(=O)N/N=C/C=C/c3ccccc3[N+](=O)[O-])nc3ccccc3c2=O)cc1 | inactive

Row | SMILES | Potency
26 | O=C(NC(=S)N1CCCCC1c1cccnc1)c1ccccc1 (centres undefined) | inactive
27 | CC(C)Nc1nnc(SCC(=O)/C=C2\N(C)c3ccccc3C2(C)C)s1 | 16.4 µM (active)
28 | NC(=O)CSc1oc(-c2cccs2)nc1S(=O)(=O)c1ccccc1 | inactive
29 | O=c1c2ccccc2ncn1CCc1ccncc1 | inactive
30 | Nc1[nH][nH]c(=O)c1N=Nc1ccc2c(c1)OCO2 | inactive
31 | COc1cc2nc(N3CCCN(C)CC3)nc(NC3CC3)c2cc1OC | 7.94 µM (active)
32 | CC(=O)c1ccc(S(=O)(=O)NCCC(=O)N2CCN(c3ccccn3)CC2)cc1 | inactive
33 | CC(C)C1C2=C(CC(C)(C)CC2=O)ON1c1ccccc1 (centres undefined) | 25.9 µM (active)
34 | Cc1cc(C(=O)OCC(=O)N2C(C)CCCC2C)c2ccccc2n1 (centres undefined) | inactive
35 | O=C(COC(=O)CCCSc1nc2ccccc2[nH]1)Nc1ccc(Oc2ccccc2)cc1 | inactive
36 | NS(=O)(=O)c1ccc(NC(=O)CSc2nnc3c(n2)[nH]c2ccccc23)cc1 | inactive
37 | O=c1c(F)cn(C2CCCO2)c(=O)n1Cc1ccccc1Cl (centres undefined) | inactive
38 | CCCc1nc2c([nH]1)C(c1cccnc1)C(C#N)=C(N)O2 (centres undefined) | inactive
39 | COc1ccc(CN2CCOc3c(cc(-c4ncc(C(F)(F)F)cc4Cl)cc3OCC3CCCO3)C2)c(O)c1 (centres undefined) | inactive
40 | O=[N+]([O-])c1ccc(/C=C/c2ccc3cccnc3c2)cc1 | 7.94 µM (active)
41 | CCCCC(=O)Nc1c2c(nn1-c1ccc([N+](=O)[O-])cc1)CS(=O)(=O)C2 | inactive
42 | C=CCn1c(CNS(=O)(=O)c2ccc(Br)cc2)nnc1SC | inactive
43 | Oc1ccc(-c2nnc(Nc3ccccc3)c3ccccc23)cc1 | inactive
44 | COc1cccc(-c2noc(C3CCCN(C(=O)c4ccc(F)cc4)C3)n2)c1 (centres undefined) | inactive
45 | CCN(CC)Cc1nc2sc(C)c(C)c2c(=O)[nH]1 | inactive
46 | Cn1nccc1C(=O)NC1CCCc2c1cnn2-c1ccc(F)cc1F (centres undefined) | 1.46 µM (active)
47 | C=CCn1c(CNC(=O)c2ccco2)nnc1SCC(=O)c1ccc(OC)cc1 | inactive
48 | CCOc1ccc(N(CC(=O)Nc2cccc(OC)c2)S(C)(=O)=O)cc1 | inactive
49 | Cc1c(C(=O)NC2CCCCC2)oc2ccccc12 | inactive
50 | CC(C)Sc1nc(N)nc2c1ncn2C1OC(CO)C(O)C1O (centres undefined) | inactive

Row | SMILES | Potency
51 | C#CCOCCOCCOCCNc1nc(N2CCN(C(=O)[C@H](CCC(=O)O)n3cc(CN)nn3)CC2)nc(N2CCN(C(=O)[C@H](CCC(=O)O)n3cc(CN)nn3)CC2)n1 | inactive
52 | CCOc1ccccc1NC(=O)CSc1ncc(S(=O)(=O)c2ccc(C(C)(C)C)cc2)c(=O)[nH]1 | inactive
53 | CC(=O)NC1=NN(C(C)=O)C(C)(CCS(=O)(=O)c2ccc(Cl)c(Cl)c2)S1 (centres undefined) | inactive
54 | O=C(O)CCC(=O)NCc1ccc(C(=O)O)cc1 | inactive
55 | CC(=O)c1c(C)n(-c2ccc(C)cc2)c2ccc(O)cc12 | inactive
56 | Cc1ccc(NC(=O)c2sc3nc(N)c(C#N)cc3c2N)cc1 | inactive
57 | COc1ccc(-c2nc(CS(=O)CC(=O)NCc3ccccn3)c(C)o2)cc1 (centres undefined) | 18.4 µM (active)
58 | Nc1nc(SCC(=O)NCCN2CCOCC2)nc2sc3c(c12)CCC3 | inactive
59 | Cc1cc(NC(=O)C(C)N2C(=O)c3ccccc3S2(=O)=O)no1 (centres undefined) | inactive
60 | COc1cc(OC)cc(C(=O)NCCCn2ccnc2)c1 | inactive
61 | COCCCN1C(=O)C(=O)/C(=C(/O)c2ccc(S(=O)(=O)N3CCOCC3)cc2)C1c1ccc(F)cc1 (centres undefined) | inactive
62 | CC(OC(=O)c1cccc(S(=O)(=O)N2CCOCC2)c1)C(=O)NCC1CCCCC1 (centres undefined) | inactive
63 | CCN(CC)CCCNC(=O)c1cn(C)c2ccc(S(=O)(=O)N(C)C3CCCCC3)cc2c1=O | inactive
64 | COc1ccc2c(c1)CCc1c(C(=O)Nc3c(C)n(C)n(-c4ccccc4)c3=O)noc1-2 | inactive
65 | O=C(Nc1cccc(Cl)c1)c1csnn1 | inactive
66 | Cc1cc(-c2ccc(C)c(S(=O)(=O)N3c4ccccc4CC3C)c2)on1 (centres undefined) | 18.4 µM (active)
67 | COc1ccc(C2(C)NC(=O)N(CC(=O)c3ccc4c(c3)OCO4)C2=O)cc1 (centres undefined) | inactive
68 | Cc1cc(Nc2ccc(C(=O)N3CCCCC3)cc2)c2cccc(C)c2n1 | inactive
69 | COc1ccccc1-n1cnc2cc(NS(=O)(=O)c3ccccc3)ccc21 | inactive
70 | CCOc1ccc(CNC(=O)CCC(=O)N2CCSc3ccccc32)cc1 | inactive
71 | CC1(c2ccccc2)NC(=O)N(CC(=O)N2CC(=O)Nc3ccccc32)C1=O (centres undefined) | inactive
72 | O=C(NCCN1CCOCC1)C1CCN(S(=O)(=O)c2ccccc2)CC1 | inactive
73 | O=C(c1ccco1)N1CCN(C(=O)c2cc(-c3ccccc3F)no2)CC1 | inactive
74 | COC(=O)c1ccc2nc(-c3ccc(OC)c(OC)c3)c(Cc3ccccc3)n2c1 | 23.1 µM (active)
75 | Nn1c(SCc2ccccc2)nnc1C1CCCCC1 | inactive

Row | SMILES | Potency
76 | CN(CC(=O)Nc1ccc(Cl)cc1)C(=O)CNC(=O)c1ccc2ccccc2c1 | inactive
77 | CNC(=O)c1sc(NCc2ccccc2OC)nc1C | inactive
78 | COC(=O)c1c(-c2ccsc2)oc2ccc(-c3cc(OC)c(OC)c(OC)c3)cc12 | 18.4 µM (active)
79 | CSc1cccc(NC(=O)CN2C(=O)COc3ccc(S(=O)(=O)N4CCOCC4)cc32)c1 | inactive
80 | CN1CCN(S(=O)(=O)c2cccc(C(=O)Nc3sccc3C#N)c2)CC1 | inactive
81 | CCCCc1nc2c(=O)[nH]c3ccccc3c2o1 | inactive
82 | O=C1Nc2cc(Cl)c(Cl)cc2N(O)N1c1cc(Cl)cc(Cl)c1 | inactive
83 | CC1Oc2ccccc2N(Cc2cccnc2)C1=O (centres undefined) | inactive
84 | Nc1nc2c(ncn2[C@@H]2O[C@H](CNS(=O)(=O)N3CCc4ccccc4C3)[C@@H](O)[C@H]2O)c(=O)[nH]1 | inactive
85 | O=C(CSc1nnc(SCc2ccc(F)cc2)s1)Nc1ccc(C(=O)O)cc1 | inactive
86 | O=C(Nc1ccc2c(c1)OCCO2)c1cnccn1 | inactive
87 | CCOC(=O)c1cc(NC(=O)c2cccnc2)cc(C(=O)OCC)c1 | inactive
88 | CC(C)(C)C1CCc2c(sc3nc(SCC(N)=O)nc(N)c23)C1 (centres undefined) | 16.4 µM (active)
89 | CCN(CC)S(=O)(=O)c1ccc2[nH]cc(C(=O)NCCc3ccccc3)c(=O)c2c1 | 14.6 µM (active) and 23.1 µM (active)
90 | Cc1cc(OC(C)C(=O)Nc2ccc(S(=O)(=O)Nc3onc(C)c3C)cc2)cc(C)c1Cl (centres undefined) | inactive
91 | CCCCN(CC)CCCNC(=O)c1ccc(CSc2nc3ccncc3[nH]2)cc1 | inactive
92 | COc1ccc2[nH]c3c(c2c1)CCN1C(=O)C(CC(=O)NCCCN(C)C)C[C@H](C(=O)N2CCOCC2)[C@@]31CCC1CCCC1 (some centres undefined) | inactive
93 | O=C(CN1C(=O)c2ccccc2S1(=O)=O)NC1CCCCC1 | inactive
94 | Cc1[nH]c2ccccc2c1/C=C(/C#N)C(=O)NC(C)C | inactive
95 | CCCCCCCC1(C)NC(=O)N(CC(=O)Nc2cc(C)on2)C1=O (centres undefined) | inactive
96 | CCN(C(=O)C1CCCN(c2nc(-c3ccc(OC)cc3)no2)C1)c1ccc(OC)cc1 (centres undefined) | 16.4 µM (active)
97 | Cc1ccc(OCc2cc(C(=O)N(C)CCc3ccccc3)no2)cc1C | inactive
98 | CC(C)CCOc1ccc(C(=O)C[N+]2(C)CCOCC2)cc1 | 20.6 µM (active)
99 | N/C(=N\OC(=O)c1ccc2c(c1)OCO2)c1ccc(Br)cc1 | inactive
